This is a sample that favours compounds with a hit; in the whole collection about 22% have one here.
CYP2C9 activ: CYP2C9 (human) activation | P11712 | recombinant CYP2C9, luciferin-H conversion, luminescence; stronger effect = higher value; factor 1 = untreated enzyme, 0 = blocked | AID 1024 | 1.4% of 96,000 active | activation factor at 5 µM;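 active means activation factor of 2 or more for CYP2C9 at a 5 µM dose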
CYP2C19 inhib: inhibitors of human CYP2C19. CYP2C19 Supersomes, luciferin-H EGE luminescence, 30 min. inhibition, % at 5 µM. 21% of 96,000 active;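 active means CYP2C19 inhibition above a set limit at 5 µM in the primary screen, cut at about 50% in these data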
Target sequence (P33261 whole entry, looked up): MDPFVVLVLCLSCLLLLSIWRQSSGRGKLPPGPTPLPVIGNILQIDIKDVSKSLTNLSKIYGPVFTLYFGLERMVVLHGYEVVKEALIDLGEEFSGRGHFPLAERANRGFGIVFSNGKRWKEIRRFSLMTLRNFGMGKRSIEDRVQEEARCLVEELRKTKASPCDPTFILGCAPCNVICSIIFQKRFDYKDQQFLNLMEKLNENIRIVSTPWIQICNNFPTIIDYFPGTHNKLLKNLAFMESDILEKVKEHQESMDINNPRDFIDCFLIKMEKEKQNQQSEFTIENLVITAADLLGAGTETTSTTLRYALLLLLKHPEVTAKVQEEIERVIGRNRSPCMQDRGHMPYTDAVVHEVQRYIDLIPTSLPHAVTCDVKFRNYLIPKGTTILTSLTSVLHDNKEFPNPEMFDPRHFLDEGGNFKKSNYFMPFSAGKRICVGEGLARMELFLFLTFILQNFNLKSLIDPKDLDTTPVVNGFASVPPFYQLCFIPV
CYP2C19 activ: increases human CYP2C19 enzyme activity | P33261 | recombinant CYP2C19, luciferin-H EGE luminescence; stronger effect = higher value; 0 = fully inhibited enzyme, 1 = untreated enzyme | activation factor at 5 µM | 96,000 tested, under 10 active;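 active means activation factor of at least 2 at 5 µM in the primary screen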
CYP2C9 inh: inhibitors of human CYP2C9. P11712. CYP2C9 Supersomes, luciferin-H conversion, luminescence. inhibition, % at 5 µM. 20% of 96,000 active;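 active means blocking of liver enzyme CYP2C9 beyond about 50% at 5 µM, limit read from the data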
Measles CPE: protection of cells from measles virus; AID 841; 1.5% of 140,000 active; protection (pct of control), % at 4 µM; Measles virus-infected cells, CPE protection, absorbance; in the data active means protection mostly above about 24%, no sharp cut-off; inactive means mostly below about 26%
Numbers stand for hits; i = inactive; nt = no result given.

SMILES	CYP2C9 activ	CYP2C19 inhib	CYP2C19 activ	CYP2C9 inh	Measles CPE
Fc1ccccc1CSc1nc2ccccc2[nH]1	i	100.1	i	84.6	i
N#CC1=C2C=CC=CN2CC1=O	i	i	i	i	i
CCOC(=O)c1ccc(Oc2nc(NC(C)(C)C)nc(N(C)C)n2)cc1	i	84.0	i	87.5	i
Cc1nn(C(C)(C)C)c(OC(=O)c2cccs2)c1Sc1ccccc1	i	i	i	65.1	i
Cn1c(=O)c(C(=O)CSc2nnc(Nc3ccccc3)s2)c(N)n(Cc2ccccc2)c1=O	i	i	i	72	i
COc1ccc(C(=O)Nc2ccc3c(c2)nc2n3CCSC2)cc1	i	i	i	i	i
CCc1cccc2c(C#N)cn(CC(=O)NCCOC)c12	i	i	i	i	i
CCc1ccc(S(=O)(=O)NCc2csc(-c3cccnc3)n2)s1	nt	nt	nt	nt	i
COc1ccc(OCC(=O)NCc2cccnc2)cc1	i	58	i	i	i
Cc1ccc(NC(=O)CSc2nnnn2-c2ccc3c(c2)OCO3)cc1C	nt	nt	nt	nt	i
CCOc1ccc(N2C(=O)CC(n3nc(C)cc3C)C2=O)cc1 (centres undefined)	nt	nt	nt	nt	i
CCOC(=O)c1cc(CC)sc1NC(=O)C(c1ccccc1)c1ccccc1	i	i	i	i	i
Cc1ccc(S(=O)(=O)N[C@@H](CC(C)C)C(=O)NCc2ccco2)cc1	i	i	i	i	i
N#C/C(C(=O)NCc1ccccc1)=C1/SC(Cc2ccc(Cl)cc2)C(=O)N1c1ccccc1 (centres undefined)	nt	nt	nt	nt	i
COc1ccccc1N1CCN(CC(O)c2ccc3cc[nH]c3c2)CC1 (centres undefined)	i	i	i	i	i
Cn1cc(SCC(=O)NCC2CCCO2)c2ccccc21 (centres undefined)	2.2	i	i	i	i
Cc1ccccc1Cn1c(C(C)O)nc2ccccc21 (centres undefined)	i	59	i	i	i
CCOC(=O)c1ccc(CSc2nnc(-c3ccncc3)n2N)cc1	i	68	i	i	i
C=CCn1c(SCC(=O)N2CCc3ccccc3C2)nnc1-c1ccncc1	nt	nt	nt	nt	i
Cn1ccnc1SCC(=O)NC12CC3CC(CC(C3)C1)C2	i	92	i	i	i
COc1ccc2c(c1)[nH]c1c(=O)n(Cc3ccccn3)cnc12	i	i	i	51	i
Cc1ccc(/C=N/n2c(C3CCCCC3)n[nH]c2=S)o1	nt	nt	nt	nt	i
Cc1cccc(C(=O)N/N=C/C(C)Cc2ccc3c(c2)OCO3)c1 (centres undefined)	nt	nt	nt	nt	i
Cc1cc(Br)ccc1NC(=O)CNC(=O)CN1C(=O)NC2(CCCCCC2)C1=O	i	i	i	i	i
CCN(CC)S(=O)(=O)c1ccc(Cl)c(C(=O)NC)c1	i	i	i	i	45
SMILES	CYP2C9 activ	CYP2C19 inhib	CYP2C19 activ	CYP2C9 inh	Measles CPE
CN(C)S(=O)(=O)N1CCN(c2ccc(Cl)cc2)CC1	i	62.9	i	i	i
Cc1ccccc1Nc1nc(N)nc(CSCc2c(C)noc2C)n1	i	63.9	i	56.7	i
C/C(NCc1ccccc1)=C(\C#N)C(=O)NCc1ccccc1	i	i	i	i	i
CCN(CC)c1ccc(NC(=O)C2CCCN(S(=O)(=O)c3cnc[nH]3)C2)c(C)c1 (centres undefined)	i	i	i	i	i
O=C1COc2ccc(C(=O)COC(=O)CCc3ccc(S(=O)(=O)N4CCOCC4)cc3)cc2N1	i	i	i	i	i
Cn1c(=O)oc2cc(S(=O)(=O)N3CCCc4ccccc43)ccc21	i	i	i	i	i
O=C(N=c1nc2ccccn2s1)c1ccccc1	i	76	i	i	nt
O=C(Cc1ccc(Cl)cc1)Nc1ccc(-c2nnc(-c3ccco3)o2)cc1	i	54.7	i	75.9	i
Cc1ccc(N2C(=O)CSC2c2ccc3c(c2)OCO3)cc1 (centres undefined)	i	100.3	i	68.6	i
COC(=O)c1c(C)n(-c2ccc(OC)cc2)c2ccc(O)cc12	i	79.2	i	66.7	i
Cc1cccc(CC2S/C(=N/N=C/c3ccco3)N(c3ccccc3)C2=O)c1 (centres undefined)	nt	nt	nt	nt	i
CCOC(=O)c1c(C)oc2ccc(OCc3cc(C(=O)OC)oc3C)cc12	i	64.1	i	86.1	i
CCn1c(-c2cc(-c3cccc(OC)c3)nc3ccccc23)n[nH]c1=S	i	i	i	90.9	i
Cn1c(SCC(=O)NC(C)(C)C)nnc1-c1ccc(C(C)(C)C)cc1	i	i	i	53	i
CC(C)CC(=O)N1CCN(Cc2ccc3c(c2)OCO3)CC1	i	i	i	i	i
Fc1ccc(CN2CCSCC2)cc1Br	i	84.3	i	i	i
COC(=O)c1cc(C(=O)OC)cc(S(=O)(=O)Nc2ccc(Cl)c(N)c2)c1	i	94	i	i	i
Cc1ccc(-c2nnc(SCC(=O)Nc3sc(C)c(C)c3C#N)n2C)cc1	nt	nt	nt	nt	i
Cc1ccccc1NC(=O)CSc1nnc(-c2ccco2)c(-c2ccco2)n1	i	i	i	76.8	i
O=C(c1ccccc1)N1CCN(C2CCCCC2)CC1	nt	nt	nt	nt	i
CCOc1ccc(-c2cc(C(=O)NN3CCN(C)CC3)c3cc(Cl)ccc3n2)cc1	nt	nt	nt	nt	i
CCOC(=O)Cc1c(C)nc2c(C#N)c[nH]n2c1=O	i	i	i	i	i
O=C(Nc1ccc2c(c1)OCCO2)C1CCN(S(=O)(=O)c2ccc(Br)s2)CC1	i	i	i	i	i
COCCn1nnnc1C(c1ccccn1)N1CCN(c2cc(C)ccc2C)CC1 (centres undefined)	i	83.0	i	69.8	i
CCOCCCNC(=O)c1ccc(N(C)S(=O)(=O)c2ccc(OC)cc2)cc1	i	i	i	78	i
SMILES	CYP2C9 activ	CYP2C19 inhib	CYP2C19 activ	CYP2C9 inh	Measles CPE
O=C(NNC(=S)Nc1ccc(OC(F)F)cc1)c1cc2c(s1)CCCC2	nt	nt	nt	nt	i
C/C(=N/NC(=O)c1ccoc1C)C12CC3CC(CC(C3)C1)C2	i	57	i	i	i
CC1=NC(C(F)(F)F)(C(F)(F)F)C(C#N)=C(C)N1	i	69	i	i	i
COc1ccccc1-c1cc(C(F)(F)F)nc(NCc2ccco2)n1	i	i	i	i	i
COC(=O)COc1ccc(S(=O)(=O)NCc2cccnc2)cc1C	i	i	i	i	i
Cc1ccc2c(c1)[nH]c1c(N3CCN(Cc4ccc5c(c4)OCO5)CC3)ncnc12	i	82	i	93	nt
COc1ccc(-c2n[nH]c(C)c2-c2cc(OC)ccc2O)cc1	i	100.4	i	91.3	i
